Bioassay records from PubChem.
RORg inh – inhibitors of mouse ROR gamma transcriptional activity | Drosophila S2 Gal4-RORgamma UAS-luciferase reporter, 20 h | 310,000 compounds, 5.4% hits | P51450 | Potency, µM (doses to about 53.6 µM), for the others: at the highest dose activity change, negative = inhibition, hits mostly inhibitors | AID 2551; further: potency means the concentration at half of the fitted maximal effect; nearly all actives have a fitted effect of over 60% in size
Target sequence (P51450 whole entry, looked up, the tested form may be a part): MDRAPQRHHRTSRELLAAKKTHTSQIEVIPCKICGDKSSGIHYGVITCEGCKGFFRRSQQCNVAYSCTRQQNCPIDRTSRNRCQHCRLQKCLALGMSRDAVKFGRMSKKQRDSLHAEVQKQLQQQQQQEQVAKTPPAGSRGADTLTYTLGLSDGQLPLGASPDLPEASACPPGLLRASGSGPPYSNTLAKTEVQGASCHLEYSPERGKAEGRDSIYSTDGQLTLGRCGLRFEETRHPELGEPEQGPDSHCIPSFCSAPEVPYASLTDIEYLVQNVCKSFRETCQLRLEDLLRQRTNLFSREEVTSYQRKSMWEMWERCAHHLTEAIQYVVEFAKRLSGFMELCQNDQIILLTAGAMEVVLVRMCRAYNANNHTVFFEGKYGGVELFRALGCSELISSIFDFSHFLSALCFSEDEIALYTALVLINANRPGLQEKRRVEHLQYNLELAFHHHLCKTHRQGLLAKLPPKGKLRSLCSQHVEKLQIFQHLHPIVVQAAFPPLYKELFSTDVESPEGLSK
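ROR gamma transcriptional activity was tracked as Gal4-UAS luciferase output in stably transfected Drosophila Schneider cells, with compound added 1 hr before 700 uM copper sulfate induction and a 20 hr ambient-temperature incubation.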
IL-1B inflam inh – inflammasome signaling inhibition, IL-1 beta readout; THP-1 LPS/ATP IL-1B secretion, AlphaLISA, 16 h; hits give low values; activity change, % at 57.5 µM; 360,000 compounds, 4.7% hits; in the data active means activity change below about -50%; inconclusive means mostly about -30% to -49%
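THP-1 cells pretreated 1 hr with compounds (up to 57.5 uM final), then stimulated with LPS (250 ng/mL final) plus ATP (1.25 mM final); secreted IL-1B measured by AlphaLISA after 16 hr, decreased signal indicating inhibition.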
VP16 counter – counter-screen for ROR gamma inhibitors: Gal4-VP16 reporter; Potency, µM (series often up to 53.6 µM), inactives show at the highest dose activity, negative = inhibition, actives largely listed as inhibitors; 310,000 compounds, 3.5% hits; Drosophila S2 Gal4-VP16 UAS-luciferase, luminescence, 20 h;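 further: Gal4-VP16 expression switched on by copper sulfate through the metallothionein promoter; potency means the concentration at half of the fitted maximal effect; nearly all actives have a fitted effect of over 50% in size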
LDHA inh – LDHA (human) enzyme inhibition. purified LDHA, NADH/diaphorase-resazurin fluorescence; hits give low values. 480,000 compounds, 0.15% hits. activity change, % (values are at about 110 or 230 µM). AID 1347041; in the data active means activity change below about -30%; inconclusive means mostly about -25% to -30%;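 further: plate controls were DMSO wells for no effect and wells without enzyme for full effect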
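Human LDH5 (2 nM) was incubated with 0.06 mM NADH and 0.2 mM pyruvate for 5 min at room temperature in Tris pH 7.4. Remaining NADH was coupled through diaphorase/resazurin, and resorufin fluorescence was read at 0 and 20 min.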
TDP1 cell CPT – growth inhibition of DT40 Tdp1-/-;hTDP1 cells with camptothecin (screen for TDP1 inhibitors) | chicken DT40 Tdp1-/-;hTDP1 cells + 20 nM CPT, ATP luminescence, 48 h | Potency, µM (doses to about 46.2 µM), without a hit: at the top dose activity change, negative = growth inhibition, most hits filed as inhibitors | 420,000 compounds, 12% hits; further: potency means the concentration at half of the fitted maximal effect; nearly all actives have a fitted effect of over 55% in size
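Cell growth measured by CellTiter-Glo luminescence after a minimum 48 h, 37 C compound exposure with 20 nM CPT in Tdp1-knockout DT40 cells stably expressing hTDP1, seeded 400/well; qHTS titration format.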
DT40 TDP1 no CPT – qHTS for Inhibitors of human tyrosyl-DNA phosphodiesterase 1 (TDP1): qHTS in cells in absence of CPT | Potency, µM (titrated, usually from 46.2 µM), for the others: at the highest dose activity change, negative = growth inhibition, hits mostly inhibitors | DT40 Tdp1-/- hTDP1 cells, no CPT, ATP luminescence, 48 h | 420,000 compounds, 15% hits; further: potency means the concentration at half of the fitted maximal effect; nearly all actives have a fitted effect of over 55% in size
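Camptothecin absent (DMSO only). Human TDP1-complemented DT40 knockout cells, 400 cells/well, 37 °C for minimum 48 hr; ATP measured via CellTiter-Glo, 30 min dark incubation, luminescence.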
The depositor's hits bear a star; ? = inconclusive; / = not tested or not shown; [ ] = dose if it differs, or a comment. Rows were chosen to be rich in hits. Some 18% of all compounds tested hit in one or more screens of this group. Unless noted, the call rests on the fitted dose curve; in most records, active means well fitted curve in the direction sought with a large enough effect; inconclusive means small, poorly fitted or top-dose-only effect, or another doubt; inactive means no such curve, though single readings can be large; an effect the other way counts as inactive or inconclusive. Unless noted, on the % scale 0 is the no-effect control and ±100 the full control effect.

SMILES	RORg inh	IL-1B inflam inh	VP16 counter	LDHA inh	TDP1 cell CPT	DT40 TDP1 no CPT
Cc1csc(NC(=O)c2ccc3c(c2)OCO3)n1	?	-13	-23%	-6	-19%	-26%
COc1ccc(CN(C)CC(O)COc2ccccc2)c(OC)c1OC (stereo not given)	/	/	/	2	/	/
COc1ccc(-c2nc3cc(NC(C)=O)ccc3o2)cc1Cl	/	/	/	-10	/	/
CCCC1OC23CCCCC2C(C#N)(C(=N)O3)C1(C#N)C#N (stereo not given)	-18%	?	5%	3	7.3µM*	16µM*
Cc1[nH]nc2c1C(c1cn[nH]c1-c1ccc(F)cc1)C(C#N)=C(N)O2 (stereo not given)	0%	-80*	-6%	-2	?	?
CCCCNC(=O)c1cc2c(=O)n(CC)c3ccccc3c2s1	12%	-20	-8%	-1	?	23µM*
CC1(C)C[C@@H]2C[C@@](C)(CN2C(=O)c2ccccc2)C1	16%	15	-3%	-5	?	15µM*
Cc1cc(C(=O)N/N=C/c2ccccc2)c(C)o1	-3%	-15	1%	0	-2%	-26%
CC(C)Nc1oc(-c2ccco2)nc1S(=O)(=O)c1ccc2c(c1)OCCO2	/	/	/	-4	/	/
C[C@H]1CC(=O)[C@@]23COC4OC(c5ccoc5)CC41[C@@H]2CCCC31CO1 (stereo not given in full)	/	/	/	0	/	/
Oc1ccc(OCc2ccccc2)cc1	2%[2.98 µM]	/	29%[17 µM]	/	4µM*	?
CCN(CC(=O)Nc1ccc(OC)c(OC)c1)CC(=O)Nc1ccccc1C(F)(F)F	21%	-11	1%	-3	?	?
O=C(COc1ccccc1F)Nc1ccc(O)c(-c2nc3ccccc3o2)c1	/	/	/	2	/	/
CC(Sc1ncnc2ccccc12)C(=O)Nc1ccc2c(c1)OCCO2 (stereo not given)	?	-12	-1%	-4	15µM*	13µM*
COc1cc(NC(=O)Nc2ccc3nc(N4CCOCC4)cc(C)c3c2)cc(OC)c1OC	/	/	/	4	/	/
COc1ccc(CNC(=O)C(c2ccco2)N(C(=O)Cc2cccs2)c2cccnc2)cc1 (stereo not given)	19%	0	-11%	0	?	?
O=c1c2ccccc2oc2ccc(NCCCn3ccnc3)cc12	?	-58*	-23%	0	?	?
COc1ccc(CNc2oc(COc3cccc(Cl)c3)nc2C#N)cc1	/	/	/	-1	/	/
CCCn1nnc(NC(=S)NC(=O)CC)n1	7.1µM*	-1	10µM*	2	23µM*	18µM*
COc1cc(/C=C2\SC(c3ccc(C)cc3)=NC2=O)cc(OC)c1O	?	-12	4%[0.365 µM]	22	-23%	?
O=C1c2ccc(-c3ccc(F)cc3OCc3ccccc3)cc2S(=O)(=O)c2cccc(C(=O)N3CCCC3)c21	/	14	/	-2	13µM*	15µM*
O=C1CC(c2ccc3ccccc3c2)NN1 (stereo not given)	/	13	/	1	26µM*	?
Clc1ccc(NNc2ccnc3cc(Cl)ccc23)cc1	-30%	-30	-1%	-7	?	?
CS(=O)(=O)N1CCc2cc(C(=O)c3cc4cc(Br)ccc4o3)ccc21	/	/	/	2	/	/
O=C(Nc1ccc(S(=O)(=O)Nc2cnc3ccccc3n2)cc1)c1ccccc1	/	/	/	-2	/	/
SMILES	RORg inh	IL-1B inflam inh	VP16 counter	LDHA inh	TDP1 cell CPT	DT40 TDP1 no CPT
COc1ccc(-c2csc3ncnc(N4CCN(c5ccccc5OC)CC4)c23)cc1	25%	?	-8%	-6	?	18µM*
CCN1CC(c2nc3ccccc3n2Cc2cccc3ccccc23)CC1=O (stereo not given)	/	/	/	-4	/	/
Cc1cc(/C=C/C(=O)c2ccc3ccccc3c2)c(C)s1	/	/	/	2	/	/
CN1CCN(c2ccc(-c3nc(-c4ccccc4)no3)cc2[N+](=O)[O-])CC1	/	/	/	-5	?	15µM*
O=C(NCCCN1CCCC1)NCc1ccccc1	/	/	/	-1	/	/
CC(C)(C)c1ccc(C(NC(=O)c2ccccc2)NC(=O)c2ccccc2)cc1	/	/	/	0	/	/
Cc1ccc(S(=O)(=O)N2CCCN(C(=O)c3cc4ccccc4[nH]3)CC2)cc1	?	-61*	?	-3	2%	?
Cc1cnc2c(S(=O)(=O)N(CC(C)C)C3CC3)cccc2c1	/	/	/	9	/	/
N#Cc1ccc(C(=O)Nc2ccc(Cl)c(-c3nc4ncccc4o3)c2)c(F)c1	/	/	/	1	/	/
CCN(c1ccccc1)S(=O)(=O)c1ccc(F)c(C(=O)O)c1	13%	14	-9%	-2	-9%	-11%
Cc1ccc2nc(C)cc(N/N=C/c3ccccc3O)c2c1	5.6µM*	-18	7.9µM*	1	-10%	-12%
CSc1ncnc2c1ncn2CCCN1CCN(Cc2cccc3ccccc23)CC1	/	?	/	-1	?	23µM*
O=C(Nc1ccccc1)Nc1ccc(Nc2ccccc2)cc1	/	-20	/	-2	?	7.3µM*
CCn1cc(S(=O)(=O)N2CCCC2C(=O)O)c(C)n1 (stereo not given)	/	/	/	10	/	/
CCc1ccc(CNC(=O)CSc2cc(=O)n(C)c3ccc(Cl)cc23)cc1	/	/	/	-12	23µM*	23µM*
Cc1cc(OCC(F)F)ccc1N	/	/	/	-9	/	/
Cc1ccc(C)c(N2CCN(S(=O)(=O)c3ccc(-c4cnc(C)o4)cc3)CC2)c1	/	/	/	0	/	/
Cc1cc2nc(CSc3ccc(Cl)cc3)cc(=O)n2[nH]1	11µM*	47	?	9	?	?
CN(C)C(=O)c1ccc2oc(CN3CCN(C(=O)Nc4ccccc4Cl)CC3)nc2c1	/	/	/	-7	/	/
Cc1ccc(NC(=O)C(c2ccc(Cl)cc2)N2CCCCC2)cc1 (stereo not given)	-8%	-12	2%	-4	15µM*	13µM*
CSc1nc(N)nc2c1ncn2CC(=O)NCc1ccc2c(c1)OCO2	/	30	/	-3	16µM*	8.2µM*
